Experimental data: ChEMBL document CHEMBL3988442, “University of Dundee, Small-Polar-MMV Screening Library” (2021)
The whole screen tested about 48,000 compounds, of which about 13,000 (27%) showed an effect of 50% or more. The list shows a part of the results.

Tested on: Wolbachia pipientis
Assay: Anti-Wolbachia Cell-Based Screen
Format: functional
Design: scale not given: in the data most compounds retested in dose-response had high values
Details: 5 µM

Row | SMILES | Percent Effect [%]
1 | CC(C)(C)n1cc(C(=O)O)c(-c2ccc(F)cc2F)n1 | 0.2477
2 | Cl.O=C(C1CC1)N1CCOC2(CCNCC2)C1 | 99.53
3 | CC(C)(C)NC(=O)CNc1ccc(C#N)c(C(F)(F)F)c1 | 3.351
4 | COC(=O)CCC(=O)NC(C)Cc1ccccc1Br (configuration not stated) | 5.861
5 | CCN(CCN1CCCCCC1)C(=O)COc1cccnc1 | -15.49
6 | O=S1(=O)CCC(n2cc(C3=CCN(CCN4CCCCC4)CC3)cn2)C1 (configuration not stated) | 5.738
7 | Cc1nc(N2C[C@H]3CNC[C@H]3C2)c2sccc2n1 | 3.045
8 | COc1cc2nc(NCc3ccc(C)nc3)nc(N)c2cc1OC | 15.36
9 | CC(C)=CCN1C[C@H]2CC[C@@H]1CN(C(=O)CSc1ccncc1)C2 | 19.74
10 | O=C(Nc1ccccc1)[C@H]1CN2CC[C@H]1C[C@@H]2Cn1cc(CCO)nn1 | -5.907
11 | Cn1cc(CN2C[C@@H]3CCC[C@@H](OCc4cccnc4)[C@@H]3C2)cn1 | 52.17
12 | O=C(O)C(F)(F)F.O=C(O)C(F)(F)F.c1ccc(CN2C[C@@H]3COC[C@]3(COCC3CCOCC3)C2)nc1 | 9.184
13 | O=S1(=O)N(c2ccccc2)C[C@H](O)[C@]12CCNC2 | 107
14 | COc1ccc(CNC(C)Cn2cccn2)cc1OC (configuration not stated) | 104.4
15 | FC1(F)CCNCC12CCN(c1ncccn1)C2 (configuration not stated) | -1.09
16 | CCS(=O)(=O)N1CCc2c(COC)cncc2C1 | 85.06

Row | SMILES | Percent Effect [%]
17 | CC(Cc1c(F)cccc1F)NC(=O)NCc1ncnn1C (configuration not stated) | 1.27
18 | O=C1[C@@H]2CCN(C3CCC3)C[C@@H]2OCCN1Cc1ccncc1 | -0.008003
19 | O=C(O)C(F)(F)F.O=C(O)C(F)(F)F.O=C1CC2(CCN(Cc3ccccn3)C2)CN1c1cccnc1 (configuration not stated) | 1.703
20 | O=C(O)C(F)(F)F.O=C(O)C(F)(F)F.c1cncc(OC[C@]23COC[C@H]2CN(C2CCOCC2)C3)c1 | 108.8
21 | O=C(O)C(F)(F)F.O=C(O)C(F)(F)F.O=C(O)C(F)(F)F.c1cncc(CN2CCO[C@H]3[C@H](OCCN4CCCC4)CC[C@@H]32)c1 | 103
22 | Cc1nc(CN2CCCC3(CCN(c4cccnc4)C3=O)C2)cs1.O=C(O)C(F)(F)F.O=C(O)C(F)(F)F (configuration not stated) | -13.68
23 | CN(CC1Cc2ccccc2CN1C)C(=O)Cc1cccs1 (configuration not stated) | 4.108
24 | COCCN1CCC2(C1)CN(c1ncccn1)C2.O=C(O)C(F)(F)F | -10.62
25 | O=C(COc1cccc(F)c1)N1C[C@@H](O)[C@H](N2CCOCC2)C1 | 106.1
26 | NCC1(c2cccc(F)c2)CCOCC1 | -10.48
27 | CC(c1ccc(F)cc1)N1CCN(Cc2ccc(C#N)cc2)CC1 (configuration not stated) | 26.99
28 | O=C(O)C(F)(F)F.O=C(O)C(F)(F)F.c1ccc(OC[C@]23COC[C@H]2CN(Cc2ccoc2)C3)nc1 | -16.38
29 | c1cc(NC2CC3(CCN(Cc4cc[nH]n4)C3)C2)ncn1 (configuration not stated) | -10.13
30 | CCN1CCc2[nH]cnc2C12CCN(c1ccc(Cl)cn1)CC2 | 20.82
31 | Cn1ccnc1CN1CCC2(CC(=O)N(c3ccccn3)C2)C1.O=C(O)C(F)(F)F.O=C(O)C(F)(F)F (configuration not stated) | -3.39
32 | O=C(O)C(F)(F)F.O=C(O)C(F)(F)F.c1ccc(CN2C[C@H]3CCC[C@@]3(COCC3CCOCC3)C2)nc1 | 5.827
